Shown are actives, neighbours in structure and some others; about 1.6% of the full set was active somewhere.
KCNQ2 block: inhibitors of rat KCNQ2 potassium channel; AID 2156; 1.1% of 310,000 active; O88943; CHO-K1 KCNQ2, FluxOR thallium flux, 20 min; hits give low values; B-score at 10 µM;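 active means fluorescence ratio B-score at most minus 3 library SDs, with starting brightness B-score within 2 library SDs, cut at about -5.5 in these data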
Target sequence (O88943 whole entry, looked up): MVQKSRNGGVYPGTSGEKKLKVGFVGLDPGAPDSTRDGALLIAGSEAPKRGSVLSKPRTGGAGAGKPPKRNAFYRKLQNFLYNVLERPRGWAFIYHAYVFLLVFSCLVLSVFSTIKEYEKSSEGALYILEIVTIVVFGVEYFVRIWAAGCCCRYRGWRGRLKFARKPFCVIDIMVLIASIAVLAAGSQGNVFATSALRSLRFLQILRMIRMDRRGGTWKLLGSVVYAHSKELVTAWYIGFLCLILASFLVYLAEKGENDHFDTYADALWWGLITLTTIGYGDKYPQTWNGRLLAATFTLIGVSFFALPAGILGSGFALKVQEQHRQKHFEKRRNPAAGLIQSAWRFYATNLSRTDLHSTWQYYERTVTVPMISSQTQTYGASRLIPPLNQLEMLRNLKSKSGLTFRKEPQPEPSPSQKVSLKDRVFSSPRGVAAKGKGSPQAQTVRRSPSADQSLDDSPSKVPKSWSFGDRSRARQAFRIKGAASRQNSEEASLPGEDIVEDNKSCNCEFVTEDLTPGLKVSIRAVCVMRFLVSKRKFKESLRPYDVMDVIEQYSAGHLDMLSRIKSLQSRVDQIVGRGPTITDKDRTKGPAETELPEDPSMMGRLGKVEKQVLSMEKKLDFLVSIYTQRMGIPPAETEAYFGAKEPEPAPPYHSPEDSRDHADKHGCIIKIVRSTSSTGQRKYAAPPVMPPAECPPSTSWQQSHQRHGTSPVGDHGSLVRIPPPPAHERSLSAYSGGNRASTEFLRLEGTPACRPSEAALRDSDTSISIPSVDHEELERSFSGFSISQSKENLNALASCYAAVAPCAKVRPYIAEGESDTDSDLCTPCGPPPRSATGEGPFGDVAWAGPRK
KCNQ2 pot: KCNQ2 (rat) channel potentiation; O88943; CHO-K1 KCNQ2, FluxOR thallium flux fluorescence; hits give high values; B-score at 10 µM; 0.54% of 310,000 active;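 active means fluorescence ratio B-score at least 3 SD of library B-scores, with initial fluorescence B-score within 3 of them, cut at about 5.3 in these data; same plate scores as AID 2156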;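 further: B-score of peak minus minimum over baseline fluorescence ratio after K+ and Tl+ stimulus; positive B-score means potentiation of KCNQ2 with more thallium influx and brighter signal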
Numbers without * were called inactive; i = inactive; nt = not tested or not shown.

SMILES	KCNQ2 block	KCNQ2 pot
Cc1cc(=O)[nH]c(-c2ccc(C(F)(F)F)cc2)n1	i	1.1
S=c1[nH]nc(C2CCCCC2)n1/N=C/c1cccc(Cl)c1Cl	i	0.11
CC(C)Cc1nc(N2CCN(C(=O)c3ccccc3)CC2)c(C#N)c2c1CCC2	-6.6*	-6.6
COc1ccc(N2CCN(C(=O)CCC(=O)N3CC(C)Oc4ccc(C)cc43)CC2)cc1 (configuration not stated)	i	0.87
CSc1c(CC(=O)Nc2ccccc2)n(C)c2ccccc12	i	nt
O=C(CCc1ccc(CCC(=O)c2cccs2)s1)c1cccs1	-6.8*	-6.8
O=C(CO/N=C/c1ccccc1Cl)N1CCCc2ccccc21	-6.1*	-6.1
O=C(COc1ccc(Br)cc1)N(Cc1ccco1)C1CCS(=O)(=O)C1 (configuration not stated)	i	nt
COc1ccc(/C=N/Nc2nc(C)cc(-c3ccccc3)n2)c(OC)c1	i	1.8
C=C1CCN([C@@H](C)C(=O)NCc2ccc(Cl)cc2)S(=O)(=O)c2ccccc21	i	0.5
O=C1C=CC(=O)N1N(c1ccccc1)c1ccccc1	-6.2*	-6.2
Cc1ccc2c(c1)c1c3n2CCN(C(=O)CN2CCN(C)CC2)C3CCC1 (configuration not stated)	i	nt
COc1ccc(OC)c(N(CC(=O)N2CCN(Cc3ccccc3)CC2)S(C)(=O)=O)c1	i	nt
CC(C)(C)c1cc(CP(=O)(c2ccccc2)c2ccccc2)cc(C(C)(C)C)c1O	-5.7*	-5.7
COc1ccccc1NC(=O)C(C)OC(=O)Cc1n[nH]c(=O)c2ccccc12 (configuration not stated)	i	0.51
CC(NC(=O)CSc1ncccc1C(=O)O)C1CC2CCC1C2 (configuration not stated)	i	nt
Cc1sc2nc(SCC(=O)NCc3ccco3)n(C)c(=O)c2c1C	i	nt
CCCN1C(=O)/C(=C/c2ccc(C)s2)SC1=Nc1ccc(OC)cc1	-6.2*	-6.2
O=[N+]([O-])c1cc(Cl)ccc1N1CCCC1	i	0.43
Cc1nn(CC(=O)NCc2ccc(OC(C)C)cc2)c(=O)c2cc(-c3ccccc3)nn12	i	nt
CN(/N=C/c1cccc(Br)c1)C1=NS(=O)(=O)c2ccccc21	i	0.71
CC#CC(=O)N1CCC(C(=O)Nc2ccc(Oc3ccccc3)nc2)CC1	i	nt
COc1ccc(NC(=O)C2CCN(S(=O)(=O)c3ccc4c(c3)CC(C)N4C(C)=O)CC2)c(OC)c1 (configuration not stated)	i	0.39
CCOC(=O)C1=C(C)NC(=O)NC1c1ccc(-c2ccc(Cl)cc2)o1 (configuration not stated)	i	0.05
Cc1ccc(N(C(=O)NC2CCCCC2)C2=NCCCCC2)cc1	-5.8*	-5.8
SMILES	KCNQ2 block	KCNQ2 pot
CN(c1ccccc1)S(=O)(=O)c1cccc(NC(=O)CSc2ncc(C(F)(F)F)cc2Cl)c1	i	9.7*
Cc1cc(NCCCn2ccnc2)n2nc(C)c(-c3ccccc3)c2n1	i	nt
Cc1cccc(NC(=O)CC(=O)Nc2cccc(C)c2)c1	i	nt
Oc1c(Br)cc(Br)cc1C=Nc1ccc2c(c1)OCO2	i	9.8*
CC(=O)Oc1ccc([C@@H]2COc3c(ccc4c3C=CC(C)(C)O4)C2)c(OC(C)=O)c1	i	nt
Cc1[nH]n(-c2ccccc2)c(=O)c1/C=N/NC(=O)c1ccc(O)cc1O	i	nt
COc1ccc(S(=O)(=O)N(CC(=O)NCc2ccccn2)Cc2ccccc2)cc1	i	nt
Cc1cc(S(=O)(=O)Nc2ccc3ccccc3c2)c(C)s1	i	0.87
COc1ccc(CNCCC(c2ccccc2)c2ccc3c(c2)OCO3)cc1 (configuration not stated)	i	nt
COc1ccccc1N1CCN(c2ccc3cc(S(=O)(=O)N4CCCCC4)ccc3n2)CC1	-5.6*	-5.6
O=C(c1ccco1)N(Cc1ccc(Cl)cc1)Cc1ccco1	i	nt
Cn1nnnc1NCc1ccccc1F	i	nt
O=C(CCCCCCCCC(=O)N/N=C/c1ccco1)N/N=C/c1ccco1	i	0.39
CN(C)S(=O)(=O)c1cc(NC(=O)CN2CCN(c3ccccc3O)CC2)ccc1Cl	i	0.02
O=C(NCc1ccc(Cl)s1)C1CCC(=O)N(CCc2cccc(F)c2)C1 (configuration not stated)	i	nt
CCCCCCOC(=O)C(C#N)c1nc2ccccc2nc1N1CCN(C)CC1 (configuration not stated)	-5.7*	-5.7
Cc1ccn(CCC(=O)Nc2ccc3c(c2)OCO3)n1	i	nt
Cc1ccc(N(C(=O)Cc2cccs2)C(C(=O)NC2CCCCC2)c2ccccn2)cc1C (configuration not stated)	-6.2*	-6.2
O=C(CCN1CCOCC1)N1c2ccccc2Sc2ccc(Cl)cc21	i	nt
CCn1cc(C(=O)N2CCCC(C(=O)c3ccc4ccccc4c3)C2)cn1 (configuration not stated)	i	0.45
COc1ccc(-n2nc(C(=O)NCC(=O)N3CCN(c4ccccn4)CC3)c3ccccc3c2=O)cc1	-8.2*	-8.2
CCOC(=O)c1c(-c2ccccc2)oc2ccc(OCC(O)CNCCN(C)C)cc12 (configuration not stated)	-6.7*	-6.7
O=C1C(Cl)=C(NCCN2CCCCC2)C(=O)c2ccccc21	-5.8*	-5.8
O=C1c2ccccc2NC(c2ccc(F)cc2)N1Cc1ccco1 (configuration not stated)	i	0.53
COc1cc(C2=NOC(C(=O)N3CCN(c4ccc(F)cc4)CC3)C2)cc(OC)c1OC (configuration not stated)	i	nt
SMILES	KCNQ2 block	KCNQ2 pot
Cc1cccc(-n2c(=S)[nH]c3nc4c(cc3c2=O)COC(C)(C)C4)c1	i	1.1
O=C(CSCc1ccccc1)N1CCN(c2cccc(C(F)(F)F)c2)CC1	-6.5*	-6.5
COc1ccc(NC(=O)C2CCN(c3ncnc4c3nc3n4CCCCC3)CC2)cc1Cl	i	nt
COc1ccccc1N(Cc1ccccc1)S(=O)(=O)c1cccc(C(=O)Nc2cccc(C)n2)c1	-6.4*	-6.4
O=C(NCc1ccccc1)C(c1ccccc1)N(Cc1ccc2c(c1)OCO2)C(=O)Cc1cccs1 (configuration not stated)	-7*	-7
CC(=O)Nc1ccc(Cc2nc3c([nH]2)c(=O)n(C)c(=O)n3C)cc1	i	0.95
CCOC(=O)c1c(CSc2ccccc2)oc2cc(Br)c(O)c(CN(C)C)c12	i	0.71
Cc1ccc(-n2ncc3c(SCC(=O)Nc4cc(C)on4)ncnc32)c(C)c1	i	0.08
COc1ccccc1NS(=O)(=O)c1cccc(C(=O)N2CC(C)OC(C)C2)c1 (configuration not stated)	i	2
S=C(NCc1ccco1)N1CCN(c2ccccc2Cl)CC1	-5.8*	-5.8
Cn1ncc(C#N)c1/N=C/N1CCCC1	i	0.14
NNc1ccc2c(C(F)(F)F)cc(C(F)(F)F)nc2n1	i	0.33
CCCCN(CCCC)C(=O)C1(P(=O)(c2ccccc2)c2ccccc2)CCC1	-6.2*	-6.2
C/C(=N\NC(=O)c1nnn(-c2nonc2N)c1-c1ccc2c(c1)OCO2)c1ccc(C)cc1	i	0.86
CN(C(=O)CCNC(=O)Cn1cnc2ccccc2c1=O)c1ccccc1F	i	nt
C=CC[C@@H]1C=C[C@H](O/N=C/c2ccc(C(=O)N3[C@H](c4ccc(C)cc4)[C@@H](C)CC[C@H]3C(=O)OC)cc2)[C@@H](CO)O1	-6.1*	-6.1
COc1ccc2nc(/N=C/c3c(C)[nH]n(-c4ccc(C)cc4)c3=O)sc2c1	i	21*
CCOc1ccccc1N1CC(C(=O)N(Cc2nnc(-c3ccccc3Cl)o2)C2CC2)CC1=O (configuration not stated)	i	nt
